In the library only some 1.3% were active in any assay of this set; here they are far more common.
Rpn11 inh: Rpn11 (PSMD14) deubiquitinase inhibitors, primary screen, biochemical, fluorescence polarization, uHTS. 0.59% of 360,000 active. 26S proteasome non-ATPase regulatory subunit 14 (Homo sapiens), O00487. human 26S proteasome, Ub4-pepOG fluorescence polarization; 20S core pre-blocked with epoxomicin. calls only at 20 µM;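 active = inhibition at 20 µM, scaled to each plate's controls, above about 33%, limit read from the data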
Neddyl block: inhibitors of cullin neddylation, primary screen, biochemical, TR-FRET, uHTS, NAE and Ubc12. NEDD8-conjugating enzyme Ubc12 (Homo sapiens) + NEDD8-activating enzyme E1 regulatory …. inhibition, % at 25 µM. 0.58% of 360,000 active. AID 651699, 2012; in the data active = inhibition above about 36%
PKA-R2B activ: activators of PKA-R2B holoenzyme, primary screen, biochemical, fluorescence polarization, Cy5-IP20, human; cAMP-dependent protein kinase catalytic subunit beta (Homo sapiens) + cAMP-dependent …; PKA-R2B holoenzyme dissociation; R2B truncated from residue 108, S112A mutant; 0% DMSO only, 100% 113 µM cGMP; activation, % at 11.4 µM; 0.079% of 340,000 active; AID 504700, 2011;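 active = activation above a cutoff set at the mean over all compounds plus 3 SD, cut at about 18% in these data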;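 note: higher means more holoenzyme dissociation and a rise in polarization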
PKA-R1A act: activators of PKA-R1A holoenzyme, primary screen, biochemical, fluorescence polarization, Cy5-IP20, bovine R1A, mouse PKAc; activation, % at 11.4 µM; 0.083% of 340,000 active; cAMP-dependent protein kinase type I-alpha regulatory subunit (Bos taurus) + …; AID 504707, 2011; PKA-R1A dissociation; scaled: DMSO 0%, 113 µM cGMP 100%;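 active = percent activation above the mean of all tested compounds plus 3 SD, cut at about 19% in these data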;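 note: higher means more PKAc released from R1A so a rise in polarization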
Rpn11 inh conf: Rpn11 (PSMD14) deubiquitinase inhibitors, confirmation, biochemical, fluorescence polarization, single concentration; 29% of 1,900 active; inhibition, % at 20 µM; purified human 26S proteasome, Ub4-pepOG fluorescence polarization; proteasome pretreated with epoxomicin; shares compounds with Rpn11 inh
MMP-2 inh: MMP-2 enzyme inhibition, confirmation, counter-screen for RPN11 inhibitor project, biochemical, fluorescence, single concentration | 4% of 1,900 active | shares compounds with Rpn11 inh | recombinant MMP-2, FRET peptide cleavage fluorescence | inhibition, % at 20 µM | AID 602330, 2012;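 note: human MMP-2 activated beforehand with APMA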
Thrombin FP: bovine thrombin protease inhibition, confirmation, counter-screen for Rpn11 inhibitor project, biochemical, fluorescence polarization, single concentration | inhibition, % at 20 µM | 13% of 1,900 active | shares compounds with Rpn11 inh | bovine thrombin cleavage of Ub4-pepOG;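 active = mean inhibition at least 40% at 20 µM, or signal 3 deviations below plate average, so some actives read negative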;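 note: plate controls were thrombin with DMSO for no effect and buffer wells lacking thrombin for full effect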
Target sequence (P00735 whole entry, looked up): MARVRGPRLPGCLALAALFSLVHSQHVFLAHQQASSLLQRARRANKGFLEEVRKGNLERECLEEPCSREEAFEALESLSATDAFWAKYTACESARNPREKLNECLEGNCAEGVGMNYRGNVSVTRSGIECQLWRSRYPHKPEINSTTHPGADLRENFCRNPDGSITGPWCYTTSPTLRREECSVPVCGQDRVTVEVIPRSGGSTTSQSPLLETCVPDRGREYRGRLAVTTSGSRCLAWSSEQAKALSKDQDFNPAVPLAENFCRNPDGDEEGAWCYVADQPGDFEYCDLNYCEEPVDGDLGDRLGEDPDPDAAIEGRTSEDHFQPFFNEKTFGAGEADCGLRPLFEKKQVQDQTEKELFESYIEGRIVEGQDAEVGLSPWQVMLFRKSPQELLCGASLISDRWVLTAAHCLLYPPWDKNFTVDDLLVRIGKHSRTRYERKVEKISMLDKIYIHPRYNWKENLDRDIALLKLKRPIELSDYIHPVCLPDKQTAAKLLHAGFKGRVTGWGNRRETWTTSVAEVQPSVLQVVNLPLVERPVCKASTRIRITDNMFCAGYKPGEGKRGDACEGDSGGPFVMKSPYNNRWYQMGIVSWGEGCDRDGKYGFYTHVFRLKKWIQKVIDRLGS
Active calls of the source: *; i = inactive; . = no result given; + = active, no number. Cut-off read from the data, not from the text of the source, unless noted: active = inhibition above about 40%; inactive = the rest.

SMILES	Rpn11 inh	Neddyl block	PKA-R2B activ	PKA-R1A act	Rpn11 inh conf	MMP-2 inh	Thrombin FP
CCCc1cc(-c2ccc3c(c2)COc2c4ccccc4nn2-3)on1	i	.	-3.9	1.1	.	.	.
Cc1ccc(S(=O)(=O)N2CCC(C(=O)OC(C)C(=O)NCc3ccccc3)CC2)cc1C (stereo not drawn)	i	11.1	-4.5	-9.4	.	.	.
COC(=O)c1ccccc1NC(=O)CN1CCCCC1	i	9.1	0.6	-9.0	.	.	.
CCCNC(=O)Cn1cnc([N+](=O)[O-])n1	i	-12.2	2.0	-1.3	.	.	.
CCN(Cc1ccccc1)C(=O)Cn1c(=O)n(CC(=O)N2CCCCC2)c(=O)c2sccc21	i	-8.3	-3.9	-9.2	.	.	.
C=CCNC(=O)c1ccc(-c2nc(-c3ccccc3)cs2)cc1	i	-2.0	3.9	-6.9	.	.	.
O=C(CSc1nc(-c2ccccc2)c(-c2ccccc2)[nH]1)N1CCN(S(=O)(=O)c2ccccc2)CC1	+	38.3	3.4	-13.3	-3.4	-4.7	5.9
CC1(C(=O)Nc2cccc(Oc3ccccc3)c2)CCN1Cc1cccc2c1OCO2 (stereo not drawn)	i	-2.3	.	.	.	.	.
COc1ccc(N=NC2=C(O)CC(C)(C)CC2=O)c(OC)c1	+	-120.2	-4.8	3.1	88.4*	-8.3	68.8*
N#CC(C#N)=Cc1ccc(-c2ccc(S(=O)(=O)N=C(N)N)cc2)o1	+	10.9	-9.3	1.0	26.2	76.2*	11.3
CCn1c(C)cc(/C=C2/SC(=S)NC2=O)c1C	i	-7.6	-13.6	-11.7	.	.	.
N#Cc1c(-c2ccco2)cc(C2CC2)nc1N	+	.	-9.5	-3.9	-6.7	-53.9	-3.8
Cc1cc(/C=C2\Cc3ccccc3C2=O)c(C)n1-c1ccccc1	+	.	-4.9	-9.3	124.2*	1.4	104.6*
CC(C)C(c1nnnn1Cc1ccco1)N1CCC(C(N)=O)CC1 (stereo not drawn)	+	3.0	6.2	-8.3	15.1	-32.8	8.4
O=C(CSc1nc2ccccc2o1)Nc1nc2c(s1)CCCC2	+	14.9	11.8	11.6	48.8*	-21.1	33.0
O=C(NCc1cccs1)C1C(=O)Nc2ccccc2C(=O)N1Cc1ccccc1 (stereo not drawn)	.	3.4	.	.	.	.	.
OCCC1CN(Cc2cccc3c2OCO3)CCN1C1CCCC1 (stereo not drawn)	i	3.0	0.7	7.5	.	.	.
Cc1ccc(C(=O)c2oc3ccccc3c2NC(=O)c2cc(-c3ccccc3O)n[nH]2)cc1	i	.	-8.9	1.3	.	.	.
CC(=O)NC(CC(=O)N1CCN(C(C)=O)CC1)c1ccccc1 (stereo not drawn)	i	5.6	3.3	-4.2	.	.	.
CCN(CC)C(=O)[C@H]1C[C@H](CC(=O)NCCCn2ccnc2)C(=O)N2CCc3c([nH]c4cc(CCC(=O)N(C)C)ccc34)[C@]12C	i	-6.8	1.0	-9.9	.	.	.
Cn1c(-c2c(N)n(CCc3ccccc3)c3nc4ccccc4nc23)nc2ccccc21	+	.	-6.9	-9.0	38.0	-1.8	28.7
CCc1ccc(/C=C/c2c[nH]c3ccccc23)[n+](CC)c1	+	-27.3	-5.3	11.8	27.5	-22.9	43.0*
COc1cc(/C=C2\SC(=S)N(NC(=O)c3ccccc3OC)C2=O)ccc1O	+	-40.3	-1.5	-4.0	19.5	12.0	-0.7
CC(=O)CSc1nsc(SCC(C)=O)c1C#N	+	-10.0	4.8	-10.9	16.2	49.8*	15.2
CCOC(=O)c1sc2nc3c(SCCC(=O)O)cc(C(=O)c4cc(OC)ccc4O)cn3c(=O)c2c1C	+	14.0	-2.9	-0.4	80.4*	30.9	8.1
SMILES	Rpn11 inh	Neddyl block	PKA-R2B activ	PKA-R1A act	Rpn11 inh conf	MMP-2 inh	Thrombin FP
COc1ccccc1C1C2=C(N=C3SCC(=O)N31)c1ccccc1CC2 (stereo not drawn)	i	13.0	-4.4	2.1	.	.	.
NS(=O)(=O)c1ccc(-c2ccc(C=O)o2)cc1	i	-12.5	.	.	.	.	.
CCCCOc1ccc(N(CC(=O)NC2CCCCC2)C(=O)c2snc(C(N)=O)c2N)cc1	i	-278.7	-1.7	-9.6	.	.	.
CCc1nc2oc3ccccc3c(=O)c2c(=O)n1-c1ccc(C)cc1	+	-15.9	.	.	46.5*	-18.3	22.3
O=C(c1ccc(Cl)cc1)c1cn[nH]c1-c1ccccc1O	+	-8.7	0.5	-10.2	-3.0	-0.1	4.7
COc1cc(/C=C/c2[nH]c(=O)[nH]c(=O)c2[N+](=O)[O-])ccc1OCCC(C)C	+	17.8	-2.1	6.5	28.4	-20.0	-19.9
Cc1ccc(C(C)NC(=O)c2cc3ccccc3oc2=O)cc1C (stereo not drawn)	i	-1.6	-10.0	1.2	.	.	.
CN1CCN(C(=O)c2cc(C(C)(C)C)cc(C(C)(C)C)c2)CC1	i	-8.0	-7.4	-7.3	.	.	.
NS(=O)(=O)c1ccc2nc(NC(=O)Nc3ccc(F)cc3)sc2c1	+	-6.0	1.1	-12.8	33.0	1.3	22.7
COc1cc(/C=c2\sc3n(c2=O)C(c2ccccc2)C(c2ccccc2)=NN=3)ccc1O (stereo not drawn)	+	11.2	-8.8	-19.7	23.1	20.0	18.8
O=C(CN1CCCc2ccccc21)N/N=C/c1ccccc1	+	3.5	-12.0	0.8	10.4	-12.6	-5.1
Cc1ccc(N2CCN(C(=O)NC3CCCCC3)CC2C)cc1 (stereo not drawn)	i	1.2	-16.5	6.2	.	.	.
Oc1cc(O)cc(-c2cc3ccc(O)cc3o2)c1	i	.	12.8	2.8	.	.	.
CCC(C)[C@H]1CNCCN1CCc1cccc(F)c1 (stereo partly drawn)	i	1.1	2.5	-14.0	.	.	.
COc1cc2sc3ccc(C#Cc4ccccn4)cc3c(=O)c2cc1OC	+	-71.6	-5.1	-12.8	-14.6	-37.7	-2.8
CCC(=O)N(Cc1ccco1)c1nc(C(=O)Nc2ccc(Cl)cc2)c(C)s1	+	-382.1	-14.6	-10.6	9.5	26.0	2.1
CCc1ccc(-c2cc(C(=O)N/N=C/c3c[nH]c4ccccc34)[nH]n2)cc1	i	37.2	1.4	-10.7	.	.	.
CCc1c(O)nc(SCC(=O)Nc2ccc(C)cc2)n(C2CCCCC2)c1=O	+	-7.0	0.6	-10.7	42.1*	0.7	27.9

Bioassay records: PubChem, several laboratories
